PLK1 PBD inh – blocks phosphopeptide binding to human PLK1 polo-box domain. P53350. Plk1 PBD binding of FITC phosphopeptide, fluorescence polarization. 360,000 compounds, 2.8% hits. Potency, µM, inactives show max response, negative = inhibition, hits mostly inhibitors; note: series mostly up to about 57 µM; nearly all actives have a fitted effect of over 65% in size
Tau fluor cs – counter-screen for tau fibril formation inhibitors; 280,000 compounds, 0.93% hits; tau K18 P301L Alexa594 fluorescence, heparin fibrillization; Potency, µM (series often up to 57.7 µM), for the others: at the highest dose activity change, negative = decrease; note: nearly all actives have a fitted effect of over 55% in size
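Human K18 P301L tau (15 uM unlabeled plus 0.24 uM Alexa 594-labeled, final) in 100 mM sodium acetate pH 7 was mixed with compound and 20 uM heparin and incubated 6 hr at 37 C.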
VDR inhibitor – vitamin D3 receptor (human) inhibition | 400,000 compounds, 0.93% hits | Potency, µM, for the others: max response, negative = inhibition, actives largely listed as inhibitors | AID 504847 | VDR-SRC2-3 peptide fluorescence polarization, 2 h
Target sequence (P11473 whole entry, looked up): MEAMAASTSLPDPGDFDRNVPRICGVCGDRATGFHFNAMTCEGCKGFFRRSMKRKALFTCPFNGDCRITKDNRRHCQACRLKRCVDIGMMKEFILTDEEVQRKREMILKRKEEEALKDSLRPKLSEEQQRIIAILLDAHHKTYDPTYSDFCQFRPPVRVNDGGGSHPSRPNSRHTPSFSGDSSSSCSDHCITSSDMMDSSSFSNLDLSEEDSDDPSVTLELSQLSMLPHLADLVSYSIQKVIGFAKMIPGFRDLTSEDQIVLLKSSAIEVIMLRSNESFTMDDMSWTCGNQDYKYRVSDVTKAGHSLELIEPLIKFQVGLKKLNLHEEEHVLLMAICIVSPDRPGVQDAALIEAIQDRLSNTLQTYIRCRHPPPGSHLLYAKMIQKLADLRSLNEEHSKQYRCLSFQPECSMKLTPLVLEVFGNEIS
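Fluorescence polarization assay measuring small-molecule disruption of VDR binding to the coregulator peptide SRC2-3. Compounds were pin-transferred (23 nl) into the reagent mix and incubated 2 h at room temperature before reading.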
Tau fibril FP – inhibitors of human tau fibril formation; K18 P301L tau heparin fibrillization, Alexa594 FP, 6 h; Potency, µM (top dose mostly 57.7 µM), for inactives: at the highest dose activity, negative = inhibition, actives largely listed as inhibitors; 280,000 compounds, 0.39% hits; note: nearly all actives have a fitted effect of over 55% in size
Target sequence (P10636 561-689 P618L limits assumed): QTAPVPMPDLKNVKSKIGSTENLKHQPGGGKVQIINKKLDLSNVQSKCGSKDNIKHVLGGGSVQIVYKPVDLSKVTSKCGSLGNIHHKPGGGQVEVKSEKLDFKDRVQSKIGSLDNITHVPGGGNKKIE
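Human tau K18 […] P301L fragment, 15 uM unlabeled plus 0.24 uM Alexa 594-labeled tau (final), with compound and 20 uM heparin in 100 mM sodium acetate pH 7; 6 hr at 37 C, then Alexa 594 FP read.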
Tau ThT inhib – blocks human tau fibril formation measured by thioflavin T | P10636 | recombinant tau K18 P301L (four-repeat tau fragment), heparin-induced fibrillization, ThT fluorescence | Potency, µM (highest dose often 57.4 µM), inactives show at the top dose activity, negative = inhibition, most hits filed as inhibitors | 270,000 compounds, 2.1% hits | AID 1460; note: nearly all actives have a fitted effect of over 55% in size
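In this qHTS, human K18 P301L tau is incubated with compound and heparin for 6 hr at 37 C, and Thioflavin T fluorescence then reports fibril load.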
Sfp inh – blocks B. subtilis Sfp PPTase activity. 310,000 compounds, 3.5% hits. Q9F4F7. Biochemical Sfp PPTase activity, qHTS. Potency, µM, without a hit: largest response in the series, negative = inhibition, usual class: inhibitors;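 note: the enzyme is Sfp with the accession as filed and its product quenches rhodamine fluorescence; 0% = enzyme reaction without inhibitor and -100% = no enzyme wells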
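Reaction rates are the 30-min fluorescence difference (ex 525, em 598 nm) in wells containing 15 nM Sfp, 5 uM rhodamine-CoA and 12.5 uM BHQ-2-YbbR at pH 7.6 with 10 mM MgCl2.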
TbPYK confirm – Trypanosoma brucei pyruvate kinase inhibition, cherry-pick confirmation; shares compounds with PLK1 PBD inh; 890 compounds, 67% hits; Potency, µM (highest dose often 76.9 µM), for the others: at the top dose activity change, negative = inhibition, usual class: inhibitors; recombinant TbPYK, Kinase-Glo ATP luminescence; AID 720569; note: nearly all actives have a fitted effect of over 70% in size
TbPYK ADP-Glo – TbPYK inhibition, orthogonal confirmation | Potency, µM (series often up to 76.9 µM), without a hit: at the highest dose activity change, negative = inhibition, hits mostly inhibitors | recombinant TbPYK, ADP-Glo luminescence, 60 min | AID 720584 | 890 compounds, 62% hits | shares compounds with PLK1 PBD inh; note: nearly all actives have a fitted effect of over 75% in size
The depositor's hits bear a star; ? = inconclusive; · = not tested or not shown; [ ] = dose if it differs, or a comment. Hits are enriched below; roughly 6% of the tested compounds scored in any of these assays. Calls come from the whole dose curve; as a rule, active = well fitted curve in the direction sought with a large enough effect; inconclusive = small, poorly fitted or top-dose-only effect, or another doubt; inactive = no such curve, though single readings can be large; an effect the other way counts as inactive or inconclusive. Unless noted, % is set by controls: 0 for no effect and ±100 for the full control effect; potency is the fitted concentration of half-maximal effect.

SMILES | PLK1 PBD inh | Tau fluor cs | VDR inhibitor | Tau fibril FP | Tau ThT inhib | Sfp inh | TbPYK confirm | TbPYK ADP-Glo
CCOC(=O)c1ccc(N=c2ssnc2Cl)cc1 | 2.1µM* | -18% | 16µM* | ? | 28µM* | -103% | 16µM* | 16µM*
CCSc1nc2c([nH]1)c(=O)n(C)c(=S)n2C | 3.4µM* | · | 22µM* | · | · | · | 5µM* | 10µM*
Cc1cc2nc(-c3ccc(Br)cc3)cc(C(F)(F)F)n2n1 | · | -6% | 42% | -7% | -5% | · | · | ·
COc1ccc(N2C3=C(CC4=C2CCCC4=O)C(=O)CCC3)cc1 | 21µM* | -30% | -22% | ? | ? | -2% | -7% | -23%
Clc1ccc2nc(-c3ccco3)c(Cc3ccccc3)n2c1 | ? | · | · | · | · | · | ? | 35µM*
Cc1onc(-c2c(F)cccc2Cl)c1C(=O)N1CCCc2ccccc21 | -2% | -5% | 26% | -1% | -4% | 18% | 8.9µM* | 7.9µM*
COc1ccccc1N1CCN(C(=O)[C@@H]2CCCN2C2=NS(=O)(=O)c3ccccc32)CC1 | 0% | · | · | · | · | · | · | ·
O=C(O)c1ccc(NS(=O)(=O)c2ccc3c(c2)C2C=CCC2C(c2ccccc2F)N3)cc1 (stereo not given) | ? | ? | ? | ? | 32µM* | 10µM* | ? | ?
CCOC(=O)CCc1c(C)nc(SCC(=O)O)c(C#N)c1C | -20% | -3% | ? | 1% | -3% | 79µM* | 2.2µM* | 7.1µM*
CCOc1cc(/C=N/N=C2/NC(=O)C(CC(=O)O)S2)ccc1OCc1ccc(Cl)cc1 (stereo not given) | ? | 5% | -16% | 3% | ? | 3% | 16µM* | 32µM*
COc1ccc(CNC(=O)CN2C(=O)NC(Cc3ccccc3)(c3ccccc3)C2=O)cc1OC (stereo not given) | 2% | · | 2% | · | · | · | · | ·
Cc1nc2cccnc2n1-c1cccc(C(=O)NCc2ccc(OC(C)C)cc2)c1 | · | -6% | -1% | 3% | -2% | · | · | ·
S=C(NCc1ccncc1)Nc1ccc(Br)cc1Cl | -10% | · | 6% | · | · | 0% | · | ·
O=C1Nc2ccccc2C(=O)C1(Cl)Cc1ccccc1 (stereo not given) | 1.2µM* | -12% | 28µM* | ? | ? | 18µM* | 3.2µM* | 13µM*
CCCOc1ccc(F)cc1-c1cc(C(=O)Nc2ccc(OC)cc2C)[nH]n1 | 4% | · | · | · | · | · | · | ·
CC[C@H](C)[C@H](NC(=O)[C@H](CCCNC(=N)N)NC(=O)[C@@H]1CCCN1C(=O)[C@H](Cc1ccccc1)NC(=O)[C@H](Cc1cnc[nH]1)NC(=O)[C@H](CCCNC(=N)N)NC(=O)[C@@H](NC(=O)[C@H](C)NC(=O)[C@H](CCC(=O)O)NC(=O)[C@H](CC(N)=O)NC(=O)[C@@H](N)CCCCN)C(C)C)C(=O)N[C@@H](Cc1c[nH]c2ccccc12)C(=O)N[C@@H](CC(C)C)C(=O)O | · | · | 7% | · | · | 5% | · | ·
CC1CN2C(c3ccc([N+](=O)[O-])cc3)=CSC2=N1 (stereo not given) | ? | · | ? | · | · | 50µM* | 6.3µM* | 13µM*
COc1ccc(CCNc2nc(-c3ccncc3)cs2)cc1OC | ? | -4% | -29% | -1% | · | ? | · | ·
Cc1ccc(S(=O)(=O)c2ccc(C)cc2)cc1 | -2% | -7% | 4% | -11% | -2% | -4% | · | ·
COc1cc(-c2noc(CSc3nc(-c4ccccc4)cc(=O)[nH]3)n2)cc(OC)c1OC | · | -15% | 9% | -16% | -11% | · | · | ·
C[C@@H]1CCCCO[C@@H](CN(C)S(=O)(=O)c2cn(C)cn2)[C@@H](C)CN([C@H](C)CO)C(=O)c2cc(N(C)C)ccc2O1 | -20% | · | · | · | · | · | · | ·
S=C1SCN(Cc2ccccc2)CN1Cc1ccco1 | 12µM* | · | · | · | · | · | ? | ?
Fc1cccc(C[n+]2csc3ccccc32)c1 | 24µM* | -23% | 32µM* | ? | 25µM* | 20µM* | ? | 13µM*
CCC(=O)/C=C1/Sc2ccccc2N1CC | 27µM* | -7% | ? | -4% | ? | 28µM* | ? | 18µM*
CC(=O)/C(=N\Nc1ccc(C)cc1)Sc1nncn1C | -4% | 1% | -2% | -1% | -9% | ? | 4.5µM* | 13µM*
SMILES | PLK1 PBD inh | Tau fluor cs | VDR inhibitor | Tau fibril FP | Tau ThT inhib | Sfp inh | TbPYK confirm | TbPYK ADP-Glo
Cc1ccc2nc(-c3ccccn3)c(N)n2c1 | -1% | · | · | · | · | · | 28µM* | 11%
CC(C)c1ccc(NC(=O)Cn2cc(S(=O)(=O)Cc3ccccc3Cl)c3ccccc32)cc1 | · | ? | 1% | ? | 4% | · | · | ·
CCCC(C)c1nnc(NC(=O)c2cc(C(=O)OC)cc([N+](=O)[O-])c2)s1 (stereo not given) | 6µM* | -19% | 50µM* | 5% | -12% | 14µM* | 3.5µM* | 14µM*
O=C1c2sc3nc4n(c(=O)c3c2CCC1Br)CCCCC4 (stereo not given) | -1% | ? | ? | ? | ? | 20µM* | 4µM* | 5.6µM*
CCCc1cc(=O)n2[nH]c(NCc3ccccc3OC)nc2n1 | · | -14% | 16% | -2% | -12% | · | · | ·
COc1cc(NC(=O)CNS(=O)(=O)c2cccs2)cc(OC)c1OC | · | -7% | 13% | 5% | -7% | · | · | ·
COc1ccc(-c2oc3ccccc3c2C(=O)OCc2ccc(O)cc2)cc1 | 20% | · | 14% | · | · | -1% | · | ·
Cc1c(Cl)cccc1-n1ncc(C(=O)N2CCC(C)CC2)c1C1CCN(C(=O)OC(C)(C)C)CC1 | · | 5% | 5% | 9% | -6% | · | · | ·
Cc1ccc(CNC(=O)C2CCCN(S(=O)(=O)c3cn(C)cn3)C2)cc1 (stereo not given) | · | 3% | 5% | 4% | 3% | · | · | ·
CCC(CC)C(=O)Nc1cccc(C(=O)NCc2ccco2)c1 | -6% | -1% | -4% | -5% | ? | -61% | -8% | -15%
O=C1CC(c2ccc3c(c2)OCO3)c2ccc(O)cc2O1 (stereo not given) | · | -6%[81.3 µM] | 5% | 5%[81.3 µM] | -5%[81.4 µM] | 16% | · | ·
COc1ccccc1-c1cn[nH]c1-c1ccc(O)cc1O | 5% | · | 24% | · | · | 12% | · | ·
Fc1cccc(Cc2c(-c3ccco3)nc3ccc(Br)cn23)c1 | 24µM* | · | · | · | · | · | ? | ?
Nc1sc2c(c1C(=O)NC1CCS(=O)(=O)C1)CCCC2 (stereo not given) | 27µM* | ? | ? | ? | 32µM* | 20µM* | 14µM* | 16µM*
O=C(CCN1CCc2ccccc2C(c2ccccc2)C1)c1ccc2c(c1)OCCO2 (stereo not given) | 3µM* | 4% | ? | ? | -14% | 45µM* | ? | ?

Source: PubChem BioAssay
